40 compounds from PubChem BioAssay (EPA / NIEHS) can be followed below.

The source made the active and inactive calls. The calls were made as follows: active = hit-call score of the fitted dose curve at least 0.9, where 1 is the maximum; inactive = score below 0.9.

The assay in a line: ATG_CRE_CIS: Attagene CIS-FACTORIAL HepG2 Assay for human cAMP Responsive Element (CRE) binding protein 3 (AID 2282926). The conditions noted are these: HepG2 CRE cis-reporter, Attagene multiplexed mRNA; actives raise or lower the signal. As to the method: ATG_CIS is a cell-based, multiplexed-readout assay that uses HepG2, a human liver cell line, with measurements taken at 24 hours after chemical dosing in a 24-well plate.ATG_CRE_CIS is one of 52 assay component(s) measured or calculated from the ATG_CIS assay. It is designed to make measurements of mRNA induction, a form of inducible reporter, as detected with fluorescence intensity signals by Reverse transcription polymerase chain reaction (RT-PCR) and Capillary electrophoresis technology.Data from the assay component ATG_CRE_CIS was analyzed into 1 assay endpoint. This assay endpoint, ATG_CRE_CIS, was analyzed with bidirectional fitting relative to DMSO as the negative control and baseline of activity. Using a type of inducible reporter, measures of mRNA for gain or loss-of-signal activity can be used to understand the reporter gene at the transcription factor-level as they relate to the gene CREB3. Furthermore, this assay endpoint can be referred to as a primary readout, because this assay has produced multiple assay endpoints where this one serves a reporter gene function. To generalize the intended target to other relatable targets, this assay endpoint is annotated to the dna binding intended target family, where the subfamily is basic leucine zipper.
Human liver HepG2 cells are transiently transfected with multiple reporter transcription units (MRTUs) in 6-well plates using FuGene 6 reagent (Roche; 3 ml FuGene/1 mg DNA). The MRTU constructs are regulated by a cis-regulating element (promoter). […] A major difference between the CIS and TRANS system is that in CIS activities of endogenous TFs are measured, whereas the TRANS assay evaluates changes in activities of exogenous, chimeric NR-Gal4 proteins. […] At the end of 24 hour incubation, total RNA was isolated using TriZol reagent (Invitrogen). The isolated RNA is then reverse-transcribed using oligo(dT) primer and Mo-MLV reverse transcriptase (Invitrogen) with DNAse I (Ambion) treatment for 30 min. The one-tenth of the produced cDNA was amplified by PCR using Taq DNA polymerase (Invitrogen) and two reporter sequence-specific primers. The PCR products were fluorescently labeled by primer extension with 6-arboxyfluorescein (6-FAM) 5'-labeled reporter sequence-specific primer (2 min at 95 C, 20 s at 68 C and 10 min at 72 C) and these products were digested with 5U of HpaI (New England Biolabs) for 2h at 37 C. The fragments were purified using Qiaquick PCR columns (Qiagen), analyzed on an ABI 3130xL genetic analyzer (Applied Biosystems) with peak positions identified by using a set of X-rhodamine (ROX)-labeled MapMarker1000 molecular weight standards (BioVentures). The raw capillary electrophoresis data was processed using Attagraph software (Attagene).
As for `Cc1cccc(O)c1`, the compound was classed as inactive.
For `CCCCN(CCCC)CCCCCCN(CCCC)CCCC`, the compound was classed as inactive.
Regarding `Cc1ccc(C(C)(C)O)cc1`, the result was inactive.
For `C=C(C)CCCC(C)CCO` (stereo not given), the call was inactive.
Take `CCCCN(CCO)CCO`: the call was inactive.
Consider `CN(C)c1ccc(C=O)cc1`, for which the compound was classed as inactive.
Take `OCCN1CCOCC1`: the outcome was inactive.
`N#CCCCC(C#N)CCC#N` (stereo not given): the call was inactive.
In the case of `CC(C)(O)C(=O)c1ccc(OCCO)cc1`, the compound was called inactive.
For the compound `CC(=O)C1=C(C)[C@@H]2C[C@@]3(C1)[C@H](C)CC[C@H]3C2(C)C`, the AC50 was 76.3 µM (active).
`O=C(O)c1ccccc1O`: the compound was called inactive.
Consider `O=C(O)C1=NN(c2ccc(S(=O)(=O)O)cc2)C(=O)C1`, for which the compound was classed as inactive.
As to `OC[C@@H](O)[C@H](O)[C@@H](O)[C@@H](O)CO`, the compound was called inactive.
As for `CC/C(=C(\c1ccccc1)c1ccc(OCCN(C)C)cc1)c1ccccc1`, the result was inactive.
Take `CC(C)(C)c1cc(CCC(=O)OCCSCCOC(=O)CCc2cc(C(C)(C)C)c(O)c(C(C)(C)C)c2)cc(C(C)(C)C)c1O`: the result was inactive.
`COc1ccc(N)c(C)c1`: the compound was classed as inactive.
The same measure, in the same setting: for `CCCO` the value was “inactive”.
For the compound `CCCCOCC(C)OCC(C)O` (stereo not given), the outcome was inactive.
For the compound `CCOC(=O)COC(=O)c1ccccc1C(=O)OCC`, the result was inactive.
With `CC(C)N(c1ccccc1)C(C)C`, the compound was classed as inactive.
In the case of `c1coc(CNc2ncnc3nc[nH]c23)c1`, the compound was called inactive.
For the compound `CC(=O)CCc1ccc(O)cc1`, the result was inactive.
For `NC(=O)c1c(Cl)cccc1Cl`, the compound was classed as inactive.
On to `CCCC(O)C(CC)CO` (stereo not given), for which the outcome was inactive.
Consider `C=C1CC/C=C(\C)CC[C@@H]2[C@@H]1CC2(C)C`, for which the AC50 was 124 µM (active).
Take `CCCO[Si](OCCC)(OCCC)OCCC`: the compound was called inactive.
`CCCCCC#CC(=O)OC`: the result was inactive.
`O=c1cc[nH]cc1`: the compound was called inactive.
Consider `CC(=O)CCC=C(C)CCC=C(C)C`, for which the result was inactive.
With `CC(=O)OCC=C(C)CCC=C(C)CCC=C(C)C`, the call was inactive.
As to `Nc1ccc(O)c(N)c1`, the result was inactive.
Still for that read-out and setting: for `CC1=CCC(C(C)C)=CC1` the value was “inactive”.
As for `CCCCCCC(C)O` (stereo not given), the compound was called inactive.
On to `Cc1cc(O)c(C)c(C)c1O`, for which the compound was classed as inactive.
On to `CCCCC/C=C\C=C\C(=O)OCC`, for which the AC50 is 58.8 µM (active).
Take `CCOC(=O)CCCCCCCCC(=O)OCC`: the outcome was inactive.
Still for that read-out and setting: for `CCCC[N+](C)(CCCC)CCCC` the value was “inactive”.
Turning to `CCC(CC)CO`, the result was inactive.
As for `CC1=CC(C)C(C=O)C(C)C1` (stereo not given) (tested in a mixture with another compound), the call was inactive.
`CC/C=C\CCOC(=O)C(C)C`: the compound was classed as inactive.
